Screens from PubChem BioAssay.
BoNT-A LC inh2: blocks Botulinum neurotoxin A light chain protease; multiplex microsphere protease substrate cleavage, flow cytometry; inhibition, % at 10 µM; 0.17% of 360,000 active; AID 588499
DUSP3 inh: blocks human VHR1 dual specificity phosphatase; P51452; recombinant VHR phosphatase, pNPP absorbance; inhibition, % at 13.3 µM; 0.52% of 290,000 active; in the data active = inhibition above about 50%
Autofluor counter: compound fluorescence in toxin protease inhibitor counterscreen. AID 624483. fluorescence intensity (test concentration not listed). 3.1% of 360,000 active. compound autofluorescence counterscreen, microsphere flow cytometry; hits give high values; in the data active = fluorescence intensity above about 16000; inconclusive = no clear call, values can overlap the other calls
BoNT F protease: blocks Botulinum neurotoxin F light chain protease; Multiplex microsphere protease cleavage assay, flow cytometry; inhibition, % at 10 µM; 0.22% of 360,000 active; in the data active = inhibition above about 35%, passing the limit was not always enough; inconclusive = no clear call, values can overlap the other calls
SARS 3CLpro inh: SARS-CoV 3CLpro protease inhibition. inhibition, % at 6 µM. 0.14% of 290,000 active. AID 1706. recombinant SARS-CoV 3CLpro, quenched FRET peptide cleavage. P0C6X7; in the data active = inhibition above about 12%
Anthrax LF prot: blocks Bacillus anthracis lethal factor protease; inhibition, % at 10 µM; multiplex microsphere protease cleavage assay, LF; P15917; AID 588501; 0.12% of 360,000 active
Target sequence (P15917 whole entry, looked up): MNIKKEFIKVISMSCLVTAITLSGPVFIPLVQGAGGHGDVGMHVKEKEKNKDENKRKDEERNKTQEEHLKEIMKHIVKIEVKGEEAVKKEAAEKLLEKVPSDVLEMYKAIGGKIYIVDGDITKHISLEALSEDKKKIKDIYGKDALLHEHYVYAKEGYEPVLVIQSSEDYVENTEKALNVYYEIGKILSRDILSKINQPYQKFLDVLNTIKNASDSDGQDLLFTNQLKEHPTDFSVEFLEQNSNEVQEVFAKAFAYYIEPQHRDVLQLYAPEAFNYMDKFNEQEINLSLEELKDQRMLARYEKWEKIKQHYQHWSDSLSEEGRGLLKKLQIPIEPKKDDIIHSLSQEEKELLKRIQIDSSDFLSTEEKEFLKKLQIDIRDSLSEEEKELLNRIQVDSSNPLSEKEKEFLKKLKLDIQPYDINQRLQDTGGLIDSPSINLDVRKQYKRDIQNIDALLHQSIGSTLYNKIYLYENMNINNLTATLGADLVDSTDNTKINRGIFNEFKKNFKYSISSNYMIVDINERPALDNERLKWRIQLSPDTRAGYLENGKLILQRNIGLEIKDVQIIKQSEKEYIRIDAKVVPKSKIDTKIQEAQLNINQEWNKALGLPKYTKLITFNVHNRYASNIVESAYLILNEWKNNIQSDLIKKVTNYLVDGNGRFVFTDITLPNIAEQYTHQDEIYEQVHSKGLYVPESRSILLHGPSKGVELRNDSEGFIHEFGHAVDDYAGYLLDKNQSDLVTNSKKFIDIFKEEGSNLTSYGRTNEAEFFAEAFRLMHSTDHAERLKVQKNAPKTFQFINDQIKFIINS
Hits are given with their value; i = inactive; ? = inconclusive; nt = no result shown. A selection: hits, their analogues and other compounds. The true share with any hit is near 3.9%. Rule as the data show it, unless noted: active = inhibition above about 30%; inconclusive = no clear call, values can overlap the other calls; inactive = below that.

SMILES	BoNT-A LC inh2	DUSP3 inh	Autofluor counter	BoNT F protease	SARS 3CLpro inh	Anthrax LF prot
NS(=O)(=O)c1ccc(CNC(=O)/C=C/c2cccc([N+](=O)[O-])c2)cc1	i	i	19057	i	i	i
Cc1ccc(NC(=O)Cn2nnc(C(=O)NCc3ccccc3)c2N)cc1C	i	i	23778	i	i	i
CCOC(=O)c1sc2cccc(F)c2c1N	?	i	22763	i	i	i
CCC(=O)N1N=C(c2ccc(NS(C)(=O)=O)cc2)CC1c1ccc(C)cc1 (stereo not drawn)	?	i	19251	i	i	i
Cc1ccn2c(C(=O)c3ccc(Cl)cc3)cnc2c1	i	i	i	i	i	i
Cc1ccc2[nH]c3c(N4CCN(Cc5ccccc5)CC4)ncnc3c2c1	i	i	i	i	i	i
Cc1cccc(N2Cc3ccc(Br)cc3C2)c1	i	nt	i	?	nt	i
COc1cc(CNc2ncnc3c2ncn3[C@H]2CN(Cc3ccncc3)C[C@@H](CO)O2)cc(OC)c1OC	i	nt	i	i	nt	i
COc1ccc(NC(=O)Cn2nc(C(F)(F)F)c3c2CCCC3)cc1OC	?	i	22117	i	i	i
Cc1ccc(-c2c(C)sc3nc[nH]c(=O)c23)cc1C	i	53	i	?	i	i
Cn1cc(C(=O)N2CCc3ccccc32)cn1	i	i	i	i	i	i
CCOC(=O)N1CCN(S(=O)(=O)c2ccc(Cl)cc2)CC1	i	i	i	i	i	i
CCCCN(C)C(=O)c1sc(=O)n(Cc2c(C)cccc2C)c1C	i	nt	i	i	nt	i
CCn1c(SCC(=O)Nc2ccc(NC(=O)c3ccco3)c(OC)c2)nc2ccccc2c1=O	i	i	20994	i	i	i
COc1cc(CN2CCN(c3ccccc3C)CC2)cc([N+](=O)[O-])c1O	i	i	i	i	i	i
COc1cccc(C(C)(O)c2nc(-c3cccc4cccnc34)cs2)c1 (stereo not drawn)	i	nt	i	i	nt	i
COc1ccccc1-n1c(SCC(N)=O)nnc1-c1ccc(S(=O)(=O)N2CCCCC2)cc1	i	i	22234	i	i	i
O=c1[nH]c(/C=C\c2cccc(Cl)c2)nc(O)c1[N+](=O)[O-]	i	i	i	i	i	i
Cc1nc(N2CCCC2)c2nnn(Cc3ccccc3Cl)c2n1	i	i	20754	i	i	i
CC(C)C(=O)Nc1nc(-c2ccccc2)ns1	?	i	22460	i	i	i
COCc1ccc(C(=O)N2CCCC(N3CCN(c4ccc(F)cc4)CC3)C2)o1 (stereo not drawn)	i	i	i	i	i	i
COc1ccc(OC)c(N=c2oc3c(OC)cccc3cc2C(=O)NCc2ccco2)c1	i	i	16799	i	nt	i
Cc1cc(C)n2c(SCC(O)=C(C#N)c3nc4ccccc4[nH]3)nnc2n1	i	nt	i	i	nt	i
Cc1cc(O)c(NC(=O)c2cc([N+](=O)[O-])ccc2Cl)cc1C	i	i	i	i	i	i
Cc1ccc2nsnc2c1S(=O)(=O)NCc1ccncc1	i	i	i	i	i	i
SMILES	BoNT-A LC inh2	DUSP3 inh	Autofluor counter	BoNT F protease	SARS 3CLpro inh	Anthrax LF prot
CC(C(=O)O)n1cc(C#N)c(=O)[nH]c1=O (stereo not drawn)	i	nt	i	i	nt	i
CCCCN=CC1=C(O)C(C(=O)OC)C(C)(C)CC1=O (stereo not drawn)	i	i	i	i	i	i
CC(C)C(=O)Nc1ccc(NC(=O)c2cc3ccccc3o2)cc1	i	i	22449	i	i	i
CC1CCCCCCC1OC(=O)c1ccccc1C(=O)O (stereo not drawn)	i	nt	i	i	nt	i
CCCCC[C@H]1CCCCC[C@H](O)C[C@H](O)[C@@H](O)/C=C/C(=O)O1	i	nt	i	i	nt	i
CCn1cc(C(=O)NCc2ccc3c(c2)OCO3)c(=O)c2cc(S(=O)(=O)N3CCOCC3)ccc21	?	i	21213	i	i	i
CC1C(=O)C(C)C(c2cc(Cl)ccc2O)NC1c1cc(Cl)ccc1O (stereo not drawn)	i	i	i	?	i	i
Cc1cc(Cl)ccc1-c1nc(NC(C)C)nc2ccsc12	i	nt	i	i	nt	i
CCc1cc(-c2n[nH]c(C)c2Oc2ccc(C(C)C)cc2)c(O)cc1O	?	i	22495	i	i	i
O=C1CNC(=S)N1CCCc1ccccc1	i	i	i	i	i	i
CCN(CC)C(=O)CSc1nnc2sc3ccccc3n12	i	i	19933	i	i	i
COc1ccccc1-c1cnc(C(O)c2ccc(Cl)cc2C)[nH]1 (stereo not drawn)	i	nt	i	i	nt	i
Nc1nnc(SCc2ccccc2)n1-c1ccccc1	?	i	17516	i	i	i
CCc1ccccc1N(C(=O)CNC(=O)c1ccco1)C(C(=O)NC1CCCC1)c1cccnc1 (stereo not drawn)	i	i	i	i	i	i
Cc1cc(C)n(-c2cc(C(=O)O)cc(C(=O)O)c2)n1	i	53	i	i	i	i
COc1cc(C(=O)N2CCCC(c3nc(-c4cccs4)no3)C2)cc(OC)c1OC (stereo not drawn)	i	i	17019	i	i	i
COc1cc(/C=C2\SC(=S)N(CC(=O)Nc3ccccn3)C2=O)cc(OC)c1OC	39	i	i	i	i	i
COc1ccc(NC(=O)CSc2n[nH]c(C(C)C)n2)c([N+](=O)[O-])c1	i	i	i	i	i	i
Clc1ccc(CN2C3=NCCN3c3ccccc32)cc1Cl	i	i	23094	i	i	i
CC(C)(C)NS(=O)(=O)c1ccc(NS(C)(=O)=O)cc1	?	i	16636	i	i	i
CCOc1ccccc1CNC(=O)C1CCCN(c2nnc(C)c3c(C)n(-c4ccccc4)nc23)C1 (stereo not drawn)	i	i	19018	i	i	i
O=C(NCCc1ccc(Cl)cc1)c1cnccn1	i	i	i	i	i	i
Nc1nc(C2C(=O)CCCC2=O)cs1	i	i	24150	i	i	i
Cc1ccc(S(=O)(=O)Cc2c(C)noc2C)cc1	i	i	22977	i	i	i
CC(/C=N/n1c(-c2cccnc2)n[nH]c1=S)=C\c1ccccc1	i	i	16837	i	i	i
SMILES	BoNT-A LC inh2	DUSP3 inh	Autofluor counter	BoNT F protease	SARS 3CLpro inh	Anthrax LF prot
Cc1n[nH]c(=O)nc1NC(C)c1ccccc1 (stereo not drawn)	i	i	22579	i	i	i
O=C(OCC(=O)N1CCN(C(=O)c2ccco2)CC1)c1cccc(S(=O)(=O)N2CCc3ccccc32)c1	i	i	i	i	i	i
CC(=O)Nc1ccc(-c2ccnc3c2CC(C)(C(=O)Nc2ccc(Cl)cc2)O3)cc1 (stereo not drawn)	i	nt	i	i	nt	i
O=C(Nc1cnc2sccn2c1=O)c1ccc(Cl)cc1Cl	i	i	22211	i	i	i
CCOC(=O)c1nnn(-c2ccccc2)c1C	?	i	24310	i	i	i
CCCc1cc(=O)[nH]c(SCC(=O)Nc2ccc(OCc3ccccc3)cc2)n1	i	nt	i	i	nt	i
Cc1ccc(NC(=O)c2ccc3nc(N4CCOCC4)sc3c2)c(Cl)c1	i	56	i	i	i	i
Cc1ccc(S(=O)(=O)/N=C(\Sc2ccccc2)c2ccccc2)cc1	i	i	24784	i	i	i
Cc1ccn(CC(=O)O)c(=O)c1	?	i	22082	i	i	i
